SENP6 inh: SENP6 protease inhibitors, primary screen, biochemical, luminescence, uHTS. inhibition, % at 10 µM. Sentrin-specific protease 6 (Homo sapiens), Q9GZR1. Recombinant SENP6 catalytic domain, aminoluciferin luminescence. actives 1.8% (n = 330,000);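 active = inhibition above about 50% at the single tested dose, limit read from the data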;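 also: plate controls were DMSO wells with enzyme for no effect and DMSO wells lacking enzyme for full effect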
Target sequence (Q9GZR1 628-1112 limits assumed): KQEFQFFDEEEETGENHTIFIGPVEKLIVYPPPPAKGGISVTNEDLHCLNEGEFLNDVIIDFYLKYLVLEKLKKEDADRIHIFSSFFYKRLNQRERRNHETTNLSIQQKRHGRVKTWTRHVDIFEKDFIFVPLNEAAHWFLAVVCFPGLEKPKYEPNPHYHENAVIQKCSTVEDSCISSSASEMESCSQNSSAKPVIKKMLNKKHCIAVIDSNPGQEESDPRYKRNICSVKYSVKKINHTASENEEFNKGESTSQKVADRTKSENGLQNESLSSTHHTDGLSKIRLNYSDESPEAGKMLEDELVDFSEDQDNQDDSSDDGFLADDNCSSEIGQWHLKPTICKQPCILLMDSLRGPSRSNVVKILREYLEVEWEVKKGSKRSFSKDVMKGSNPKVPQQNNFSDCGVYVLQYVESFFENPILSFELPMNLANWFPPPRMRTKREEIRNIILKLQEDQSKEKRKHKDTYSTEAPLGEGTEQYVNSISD
PPC-1+TRAIL kill: compounds killing PPC-1 cancer cells with TRAIL present, primary screen, TRAIL potentiator project, ATPLite luminescence, uHTS | PPC-1 cells + TRAIL, ATPLite viability luminescence | cell killing (% activity), % at 4 µM or 5 µM | actives 0.41% (n = 220,000);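 active = cell killing above 50% in the first pass at 4 µM, then a duplicate retest at 5 µM averaging 50% or more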;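 also: plate controls were cells with TRAIL plus DMSO for no effect and medium-only wells lacking cells for full effect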
C8 TRAIL sens: viability loss with TRAIL in NB7+C8 cells, primary screen, TRAIL sensitizer project, cell-based, ATPlite luminescence. inhibition (viability loss, TRAIL sensitization), % at 10 µM. actives 1% (n = 360,000);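 active = compounds causing at least 50% loss of cell viability in the single-dose screen, relative to plate controls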
SENP7 block: SENP7 protease inhibitors, primary screen, biochemical, luminescence, uHTS | Sentrin-specific protease 7 (Homo sapiens), Q9BQF6 | recombinant SENP7, Z-RLRGG-aminoluciferin luminescence, 40 min | inhibition, % at 5 µM | actives 1.5% (n = 330,000) | AID 434973, 2010;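 active = inhibition above about 50% at the single test dose, limit read from the data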;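 also: plate controls were DMSO with enzyme for no effect and no enzyme buffer wells for full effect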
SENP8 block-1: human SENP8 protease inhibitors, primary screen, biochemical, fluorescence, Nedd8 protein substrate, uHTS; inhibition, % at 20 µM; recombinant SENP8; actives 0.64% (n = 360,000); in the data active = inhibition mostly above about 40%, no sharp cut-off; inactive = mostly below about 27%
SENP8 block-2: SENP8 protease inhibitors, primary screen, biochemical, luminescence | AID 2540, 2010 | purified SENP8, Z-RLRGG-aminoluciferin cleavage | inhibition, % at 10 µM | Sentrin-specific protease 8 (Homo sapiens), Q96LD8 | actives 1.2% (n = 330,000); in the data active = inhibition above about 50%
SENP8 confirm: SENP8 protease inhibitors, retest, confirmation, biochemical, luminescence, single concentration | Recombinant SENP8, Z-RLRGG-aminoluciferin luminescence, 60 min | inhibition, % at 12.5 µM | shares compounds with SENP7 block | actives 40% (n = 6,200);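 active = mean inhibition across replicates above about 50%, limit read from the data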
SENP6 confirm: SENP6 protease inhibitors, confirmation, biochemical, luminescence, single concentration; shares compounds with SENP7 block; recombinant SENP6, Z-RLRGG-aminoluciferin luminescence; inhibition, % at 12.5 µM; actives 58% (n = 6,200)
SENP7 conf: SENP7 protease inhibitors, retest, confirmation, biochemical, luminescence, single concentration | shares compounds with SENP7 block | recombinant SENP7, Z-RLRGG-aminoluciferin luminescence, 40 min | inhibition, % at 12.5 µM | actives 69% (n = 6,200)
Casp3 select: caspase-3 protease inhibitors, confirmation, selectivity assay for SENP inhibitor project, biochemical, single concentration; AID 488918, 2010; shares compounds with SENP7 block; purified caspase-3, Z-DEVD-aminoluciferin luminescence, 60 min; inhibition, % at 12.5 µM; actives 60% (n = 6,200);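 active = mean inhibition above about 50%, limit read from the data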;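 also: plate controls were enzyme with DMSO for no effect and wells without caspase-3 for full effect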
Luc interf: interferes with luciferase luminescence in SENP counter-screen | shares compounds with SENP7 block | Pre-incubated SENP8/Z-RLRGG-aminoluciferin, luciferase luminescence interference | inhibition, % at 12.5 µM | actives 39% (n = 6,200);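 active = mean inhibition above about 50% when retested at one dose, limit read from the data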;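 also: plate controls were DMSO wells with completed reaction for no effect and substrate without enzyme for full effect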
* marks the source's active call; other numbers are inactive results. Rows were chosen to be rich in hits. Some 3% of all compounds tested hit in one or more screens of this group.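 The calls were made as follows, unless noted: active = mean inhibition above about 50% in the one-dose retest (limit read from the data); inactive = the rest.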

Results for CC(=O)Oc1ccc(/C=C/c2nc3ccccc3c(=O)o2)cc1 ?
SENP6 inh: 96*; C8 TRAIL sens: 76*; SENP7 block: 99*; SENP8 block-1: -134; SENP8 block-2: 95*; SENP8 confirm: 74*; SENP6 confirm: 79*; SENP7 conf: 55*; Casp3 select: 68*; Luc interf: 50

Results for Cc1[nH]n(C(N)=S)c(=O)c1N=Nc1ccccc1C(F)(F)F ?
SENP6 inh: 54*; C8 TRAIL sens: -9; SENP7 block: 2; SENP8 block-1: 18; SENP8 block-2: 34; SENP8 confirm: 56*; SENP6 confirm: 53*; SENP7 conf: 77*; Luc interf: 50*

Results for CCCNC(=O)c1ccccc1SCc1c(C)noc1C ?
SENP6 inh: -8; C8 TRAIL sens: -4; SENP7 block: -13; SENP8 block-1: 8; SENP8 block-2: -1

How did O=C(Nc1ccc2oc(=O)ccc2c1)c1cc2ccccc2o1 do in these assays?
SENP6 inh: 8; PPC-1+TRAIL kill: 22; C8 TRAIL sens: 34; SENP7 block: 7; SENP8 block-1: -335; SENP8 block-2: 8

What do the screens show for `CCOC(=O)c1ccc(NNC(=O)CC)c([N+](=O)[O-])c1`?
SENP6 inh: 3; PPC-1+TRAIL kill: 10; C8 TRAIL sens: -10; SENP7 block: -2; SENP8 block-1: 23; SENP8 block-2: -2

How did O=S(=O)(Nc1cccc(S(=O)(=O)N2CCCC2)c1)c1cccc(Br)c1 do in these assays?
SENP6 inh: 0; C8 TRAIL sens: 9; SENP7 block: -9; SENP8 block-1: 12; SENP8 block-2: -5

What do the screens show for `CCn1cc(Br)c(C(=O)Nc2ccc(C(=O)OC(C)C)cc2)n1`?
SENP6 inh: 17; PPC-1+TRAIL kill: 3; C8 TRAIL sens: -1; SENP7 block: 6; SENP8 block-1: 4; SENP8 block-2: 10

How did O=S(=O)(c1ccccc1)c1cnc(-c2ccccc2)nc1N1CCCCC1 do in these assays?
SENP6 inh: -23; PPC-1+TRAIL kill: 12; C8 TRAIL sens: -5; SENP7 block: -3; SENP8 block-1: 15; SENP8 block-2: -3

Results for COc1ccc(CCNC(=O)c2cc([C@@H](NC(=O)OC(C)(C)C)C(C)C)sc2N)cc1OC ?
C8 TRAIL sens: -18; SENP8 block-1: 18

What do the screens show for `CN(C)/C=N/C(=S)Nc1ccc(Cl)c(Cl)c1`?
SENP6 inh: 60*; PPC-1+TRAIL kill: -15; C8 TRAIL sens: -6; SENP7 block: 38; SENP8 block-1: 18; SENP8 block-2: 13; SENP8 confirm: 62*; SENP6 confirm: 61*; SENP7 conf: 85*; Casp3 select: 58*; Luc interf: 9

What do the screens show for `CC(=O)OCC1=C[C@@H]2OC(=O)C3=CO[C@@H](O[C@@H]4O[C@H](CO)[C@@H](O)[C@H](O)[C@H]4O)[C@H]1[C@@H]32`?
SENP6 inh: -2; C8 TRAIL sens: 3; SENP7 block: 2; SENP8 block-1: 21; SENP8 block-2: -2

Results for C[C@H](NC(=O)C1CC(=O)N(c2ccc3c(c2)OCO3)C1)C(=O)NC1CCCCC1 (stereo partly drawn) ?
SENP6 inh: 0; C8 TRAIL sens: 2; SENP7 block: 14; SENP8 block-1: 5; SENP8 block-2: -5

Results for Cc1cc(C(O)c2ncc(-c3ccccc3F)[nH]2)ccc1F (stereo not drawn) ?
C8 TRAIL sens: 6; SENP8 block-1: 23

Results for C=CCn1c(N)c(C(=O)Nc2ccccc2)c2nc3ccccc3nc21 ?
SENP6 inh: 64*; PPC-1+TRAIL kill: 11; C8 TRAIL sens: 11; SENP7 block: 20; SENP8 block-1: -401; SENP8 block-2: 52*; SENP8 confirm: -20; SENP6 confirm: 5; SENP7 conf: 7; Casp3 select: -3; Luc interf: -2

What do the screens show for `O=C(Nc1nc2c(F)c(F)c(F)cc2s1)c1ccco1`?
SENP6 inh: 68*; C8 TRAIL sens: 5; SENP7 block: 38; SENP8 block-1: -99; SENP8 block-2: 53*; SENP8 confirm: 49; SENP6 confirm: 48; SENP7 conf: 78*; Casp3 select: 52*; Luc interf: 21

Results for O=C(O)c1cccc(OCc2ccccc2Cl)c1 ?
SENP6 inh: 94*; PPC-1+TRAIL kill: 4; C8 TRAIL sens: -4; SENP7 block: 75*; SENP8 block-1: 8; SENP8 block-2: 79*; SENP8 confirm: 86*; SENP6 confirm: 86*; SENP7 conf: 97*; Casp3 select: 82*; Luc interf: 89*

What do the screens show for `COc1cccc(/C=N/Nc2c(Cl)cncc2Cl)c1O`?
SENP6 inh: 76*; C8 TRAIL sens: 9; SENP7 block: 62*; SENP8 block-1: 15; SENP8 block-2: 66*; SENP8 confirm: 74*; SENP6 confirm: 71*; SENP7 conf: 90*; Casp3 select: 65*; Luc interf: 72*

Results for O=C(Nc1ccc2c(c1)OCCO2)c1coc2ccccc2c1=O ?
SENP6 inh: 98*; PPC-1+TRAIL kill: 0; C8 TRAIL sens: -2; SENP7 block: 98*; SENP8 block-1: -226; SENP8 block-2: 86*; SENP8 confirm: 86*; SENP6 confirm: 85*; SENP7 conf: 92*; Casp3 select: 71*; Luc interf: 14

Compound activity: PubChem, Sanford-Burnham Center for Chemical Genomics
